# Screens as filed in PubChem.
# CYP2C19 activ: cytochrome P450 2C19 (human) activation; P33261; recombinant CYP2C19, luciferin-H EGE luminescence; stronger effect = higher value; 0 = fully inhibited enzyme, 1 = untreated enzyme; activation factor at 5 µM; 96,000 tested, under 10 active;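 active = activation factor of at least 2 at 5 µM in the primary screen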;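 note: 0 = wells with 2.5 mM tranylcypromine and 1 = vehicle-only wells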
# CYP2C19 inh: inhibitors of human CYP2C19 | CYP2C19 Supersomes, luciferin-H EGE luminescence, 30 min | inhibition, % at 5 µM | 21% of 96,000 active | AID 778;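 active = CYP2C19 inhibition above a set limit at 5 µM in the primary screen, cut at about 50% in these data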;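 note: plate controls were negative control wells for no effect and 2.5 mM tranylcypromine positive control for full effect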
# PostGolgi ctrl: yeast control strain growth, post-Golgi counter-screen | inhibition, % at 10 µM | 5% of 98,000 active | efflux-deficient yeast background strain, growth absorbance A615, 16 h
# CYP2C9 inhib: inhibitors of human CYP2C9; 20% of 96,000 active; P11712; CYP2C9 Supersomes, luciferin-H conversion, luminescence; inhibition, % at 5 µM;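 active = blocking of liver enzyme CYP2C9 beyond about 50% at 5 µM, limit read from the data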
# PostGolgi yeast: growth inhibition of a yeast mutant, post-Golgi transport screen | post-Golgi transport phenotypic cell assay | inhibition, % at 10 µM | 0.9% of 98,000 active;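 note: yeast cells grown in 1536-well plates; yeast grown about 18 h at 30C before absorbance read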
# CYP2C9 act: increases human cytochrome P450 2C9 activity; activation factor at 5 µM; P11712; recombinant CYP2C9, luciferin-H conversion, luminescence; stronger effect = higher value; factor 1 = untreated enzyme, 0 = blocked; AID 1024; 1.4% of 96,000 active;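 active = activation factor of 2 or more for CYP2C9 at a 5 µM dose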;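 note: 0 = sulfaphenazole-blocked wells and 1 = vehicle-only wells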
# * hit, by the source's call; . = no result given. Most compounds without a hit are left out; they make up all but 32% or so of the library. Cut-off read from the data, not from the text of the source, unless noted: active = inhibition above about 30%; inactive = the rest.
SMILES,CYP2C19 activ,CYP2C19 inh,PostGolgi ctrl,CYP2C9 inhib,PostGolgi yeast,CYP2C9 act
O=C(O)CCC(=O)N1CCc2cc(S(=O)(=O)N3CCN(c4ccc(F)cc4)CC3)ccc21,1.1,-11,8,-2,-3,1
O=C(Nc1ccc(Br)cc1F)C1CCN(c2nnc(-n3cccc3)s2)CC1,1.1,-5,-3,0,-7,1
CCc1ccc(NC(=O)c2cc(-c3ccco3)on2)cc1,.,.,-2,.,-2,.
CCC(Sc1nc(-c2ccccc2)c(C#N)c(=O)[nH]1)C(=O)Nc1cc(C)on1 (stereo unspecified),1.1,-6,11,83*,5,0.2
CCOCCOC(=O)C1=C(C)NC2=C(C(=O)CC(c3cccs3)C2)C1c1ccsc1 (stereo unspecified),0.8,19,2,34,5,0.7
O=C(Nc1nnc(COc2ccc(F)cc2)s1)c1cccs1,0.9,6,-10,30,-6,0.7
CCOC(=O)C1CCN(C(=O)Nc2ccc3nc(-c4ccco4)c(-c4ccco4)nc3c2)CC1,0.3,71*,-3,75*,10,0.2
CC(=O)Oc1ccc(NC(=O)Cc2ccccc2)cc1,0.6,44,10,21,-1,0.8
CC1(C)CC2CC(C)(CN2C(=O)c2cccs2)C1 (stereo unspecified),0.3,74*,6,38,-2,0.6
COc1ccc(-c2cc(C(F)F)n3ncc(C(=O)N4CCSCC4)c3n2)cc1,0.6,40,3,76*,6,0.2
COc1ccc(CNC(=O)c2csnn2)cc1,0.5,52*,1,4,-4,1
CCSc1ccccc1C(=O)NCc1ccco1,0.9,7,2,-11,5,1.1
COC(=O)c1c(CSc2ccc(Cl)cc2)noc1C(=O)NCc1ccco1,1,0,20,9,6,0.9
CC(=O)NC(C)C(=O)OCc1ccc(Cl)cc1Cl (stereo unspecified),0.4,59*,3,-168,-6,2.7*
CC(C)(C)n1nnnc1C(c1ccncc1)N1CCCCCC1 (stereo unspecified),0.2,83*,-7,73*,0,0.3
Cc1c(C(c2ccc([N+](=O)[O-])cc2)c2c(C)n(C)n(-c3ccccc3)c2=O)c(=O)n(-c2ccccc2)n1C,1,-4,7,-18,-2,1.2
COC(=O)c1ccc(NC(=O)CSCc2ccc(C)cc2)cc1,0.2,75*,5,90*,1,0.1
CC(=NC(C)C)C1=C(O)CCC1=O,1,1,.,13,.,0.9
CS(=O)(=O)N(Cc1ccccc1)c1ccccc1C(=O)Nc1ccccc1C(=O)NCc1ccco1,0.1,89*,-1,84*,-10,0.2
Cc1nn2c(=O)cc(CSc3nc4ccccc4[nH]3)nc2s1,0.4,58*,5,15,-1,0.8
COc1ccc(-c2nc(CS(=O)CC(=O)NCc3cccnc3)c(C)o2)cc1 (stereo unspecified),0.5,48,3,62*,-2,0.4
Cc1ccc(CN(CC(=O)N/N=C/c2ccccc2[N+](=O)[O-])S(=O)(=O)c2ccc(C)cc2)cc1,0,97*,11,85*,4,0.2
Cc1ccc(Cl)cc1N1CCN(C(=O)C2CCN(S(=O)(=O)c3cnc[nH]3)CC2)CC1,0.8,23,-1,29,2,0.7
C=CCn1c(SCC(=O)Nc2ccccc2OC)nnc1-c1ccco1,0.5,54*,-5,10,-8,0.9
CC(C)C(NC(=O)c1ccco1)C(=O)NCC(c1ccco1)N1CCCCC1 (stereo unspecified),0.7,31,0,30,-4,0.7
SMILES,CYP2C19 activ,CYP2C19 inh,PostGolgi ctrl,CYP2C9 inhib,PostGolgi yeast,CYP2C9 act
Cc1ccc(-n2nnnc2SCC(=O)c2cc(C)n(-c3cc(C)on3)c2C)cc1,0.5,49,4,-25,4,1.3
O=C(CCC1N=C2c3ccccc3N=C(SCc3cccc(Cl)c3)N2C1=O)NCc1ccco1 (stereo unspecified),0.8,20,8,67*,1,0.3
Cc1ccc2nsnc2c1NS(=O)(=O)c1c(C)ccc2nsnc12,0.6,35,7,56*,12,0.4
O=C(Nc1ccn(Cc2c(F)c(F)cc(F)c2F)n1)c1ccc(COc2ccc(Cl)cc2Cl)o1,0.1,92*,7,99*,-6,0
Cn1c(=O)c(-c2cc(Br)ccc2N)nc2ccccc21,0.1,93*,10,52*,-3,0.5
O=C(NCc1ccco1)/C(=C/c1cccnc1)NC(=O)c1cccc(Br)c1,1,-4,-5,-1,-1,1
